Measurements as given in ChEMBL document CHEMBL3988442, “University of Dundee, Small-Polar-MMV Screening Library” (2021).
Values joined by “and” are separate entries in the source; they are usually repeats but may differ in a detail not shown here. Identical values can stand only once. The campaign covered roughly 34,000 compounds. About 290 (0.85%) showed an effect of 50% or more. The sample as a whole holds a higher share of strong results than the screen did.

Tested on: Plasmodium falciparum
Test: Plasmodium falciparum sporozoite viability assay
Format: functional, organism-based
Parameters: scale not given: in the data most compounds retested in dose-response had high values

CNc1cc(C)nc(N2C[C@@H](C(=O)O)[C@H](C3CC3)C2)n1
Percent Effect (10 mM as filed; unlikely as a test dose): 73.63% and 80.29% and 69.7%

Cc1ccnc(NC(=O)c2cnc(C3CCCNC3)cn2)c1 (configuration not stated)
Percent Effect (10 mM as filed; unlikely as a test dose): 70.96% and 81.72% and 59.47%

CC(C)(C)NCc1ccc(OCc2ccc3c(c2)OCCO3)cc1.Cl
Percent Effect (10 mM as filed; unlikely as a test dose): -36.62% and -27.49%

CC(=O)Nc1nc(C(=O)N2CCCC(n3cncn3)C2)cs1 (configuration not stated)
Percent Effect (10 mM as filed; unlikely as a test dose): 82.11% and 81.18% and 79.89%

CC(C)(C)n1ncc2c1CCCC2NCc1cccc2c1OCO2 (configuration not stated)
Percent Effect (10 mM as filed; unlikely as a test dose): 74.58% and 37.95% and 70.91%

O=c1cc(N2CCOCC2)cnn1CCc1ccc(F)cc1
Percent Effect (10 mM as filed; unlikely as a test dose): -2.466% and -5.477%

Cl.O=C(Nc1ccccn1)c1cncc(C2CCNCC2)n1
Percent Effect: -0.4476%

COCCOCC(=O)Nc1ccc(C)cc1F
Percent Effect: -13.64%

CCNC(=O)NCCc1csc(N2CCCC2)n1
Percent Effect: -15.2%

Cc1cccc(Nc2cc(C3CCCN(CC(N)=O)C3)ccn2)n1.O=CO.O=CO (configuration not stated)
Percent Effect (10 mM as filed; unlikely as a test dose): 98.38% and 92.39% and 79.92%

O=C(Nc1cc(-c2ccccc2)on1)N1CC[C@H](O)C1
Percent Effect (10 mM as filed; unlikely as a test dose): -24.83% and -17.1%

COCc1cncc2c1CCN(C(=O)c1ccc(C#N)cc1)C2.O=C(O)C(F)(F)F
Percent Effect: 7.706%

CN(C)CC1CSCCCN1C(=O)c1ccc(-c2ccccc2)cc1 (configuration not stated)
Percent Effect: 11.37%

CNc1cc(C)nc(N2C[C@H](C3CC3)[C@@H](N)C2)n1
Percent Effect (10 mM as filed; unlikely as a test dose): 11.54% and 8.166% and -2.157%

CC(Cc1ccsc1)NC(=O)c1cc(N2CCNC2=O)ccc1F (configuration not stated)
Percent Effect (10 mM as filed; unlikely as a test dose): 74.24% and 61.84%

CN(C)C(=O)c1cccnc1SCc1ccccc1Cl
Percent Effect: -19.98%

Cc1nc(Nc2nccs2)cc(C2CCCN2)n1.Cl (configuration not stated)
Percent Effect: -7.871%

COCC(=O)N1CC(c2ccnc(Nc3ccc(C)cn3)n2)C1
Percent Effect (10 mM as filed; unlikely as a test dose): 0.1159% and 3.964% and -12.15%

O=C1NCCN2CCN(C(=O)NCCc3ccccc3)CC12 (configuration not stated)
Percent Effect (10 mM as filed; unlikely as a test dose): 64.04% and 69.93%

O=C(c1cccnn1)N1C[C@@H]2CC[C@H](Oc3cccc(F)c3)[C@@H]2C1
Percent Effect: -11.48%

Cc1nc(CN2CCOC(Cn3cncn3)C2)nc2ccccc12 (configuration not stated)
Percent Effect (10 mM as filed; unlikely as a test dose): 1.85% and -1.802% and -10.11%

c1cnc(-c2nc(CN3CCCN(Cc4cccs4)CC3)cs2)nc1
Percent Effect (10 mM as filed; unlikely as a test dose): -6.924% and 13.02% and 13.14%

Cc1ncsc1CN(C)Cc1cc2c(cc1OC(F)F)OCO2
Percent Effect (10 mM as filed; unlikely as a test dose): 74.26% and 62.83%

CCn1ncc2c1C(COC)CN(Cc1ccc(F)cc1)C2.O=C(O)C(F)(F)F.O=C(O)C(F)(F)F (configuration not stated)
Percent Effect: 5.175%

c1csc(-c2noc(CN3CCCC3Cn3cccn3)n2)c1 (configuration not stated)
Percent Effect (10 mM as filed; unlikely as a test dose): -21.92% and -8.385% and -5.28%

CC(C)(O)CN1CCN(C(=O)COCc2ccccc2Cl)CC1
Percent Effect (10 mM as filed; unlikely as a test dose): 71.26% and 47.5% and 53.2%

Cc1nc(CN2CCc3c(nc(C4CC4)n3C)C2)nc2ccccc12
Percent Effect (10 mM as filed; unlikely as a test dose): -16.27% and -10.13%

COCC1CC2(CCN(c3cccc(C)n3)CC2)CN1c1ncccn1.O=C(O)C(F)(F)F (configuration not stated)
Percent Effect: -2.7%

Cc1ccc(OCCN(C)C(=O)CCCC(N)=O)c(C)c1
Percent Effect: -6.308%

CC(=O)NC1CCCN(C(=O)Nc2cnc3c(cnn3C(C)C)c2)C1 (configuration not stated)
Percent Effect: -3.926%

Cc1cc(-c2cc(F)ccc2C(=O)O)nc(C2CCCCN2C(C)C)n1 (configuration not stated)
Percent Effect: 4.863%

CCc1ocnc1C(=O)N1CCCC1c1noc(C(C)C)n1 (configuration not stated)
Percent Effect: -5.615%

Cc1oc(C)c(C(=O)NCc2ccccc2CN(C)C)c1C
Percent Effect: 1.894%

Cc1ccc(CNC2CCCc3c2cnn3C)s1.Cl (configuration not stated)
Percent Effect (10 mM as filed; unlikely as a test dose): -10.87% and -25.98% and -25.69%

Cc1nc(C)n(CC2CCCN(CCOc3ccc(C#N)cc3)C2)n1 (configuration not stated)
Percent Effect: -0.23%

CC(=O)N1CC[C@H]2OCC[C@@]2(C(=O)NCCc2ccccn2)C1.O=C(O)C(F)(F)F
Percent Effect: -10.77%

Cc1ccc(N2CCCC(NCC3=Cc4ccccc4OC3)C2)nn1 (configuration not stated)
Percent Effect: 9.337%

CCc1n[nH]c(C2CN(Cc3nnc(C4CC4)o3)CCO2)n1 (configuration not stated)
Percent Effect: 4.502%

CCCc1ncc(CNC2(c3ccc(Cl)cc3)CCC2)cn1
Percent Effect: 9.707%

CC(C)c1nc(CN2CCN(Cc3ccccn3)CC2)cs1
Percent Effect: 0%

O=C(c1[nH]nc(C2CC2)c1Cl)N1CCN(C2CC2)C(=O)C1
Percent Effect (10 mM as filed; unlikely as a test dose): 67.53% and 69.62%

c1ccc(Oc2ccc(CNCC3CNc4ccnn4C3)cn2)cc1 (configuration not stated)
Percent Effect: -2.407%

Cc1cc(OCC(O)c2nc3c([nH]2)CC(C)(C)CNC3=O)ccc1Cl (configuration not stated)
Percent Effect: 5.403%

Cn1cnc2c1CCN(Cc1nc(-c3ccco3)no1)C2
Percent Effect (10 mM as filed; unlikely as a test dose): 12.07% and 12.49%

COc1cccc(-n2cc(CN(C)C(=O)c3cc[nH]n3)cn2)c1
Percent Effect (10 mM as filed; unlikely as a test dose): -69.36% and -66.93%

COc1ccc2cc(C3CN(C(=O)N(C)C)CCO3)ccc2c1 (configuration not stated)
Percent Effect (10 mM as filed; unlikely as a test dose): 102.8% and 105.3% and 102%

CC(C)N(C)S(=O)(=O)c1ccc2c(c1)CCN(C(=O)c1cnccn1)C2
Percent Effect: -1.97%

CC(C(=O)N1CCN(Cc2ccc3c(c2)OCO3)CC1)n1ccnc1 (configuration not stated)
Percent Effect: 3.608%

Cn1cnc2c1CCN(CCOc1ccc(C#N)cc1)C2
Percent Effect: 2.022%

CNC(=O)Cc1ccc(NC(=O)NC(C)C(C)C)cc1 (configuration not stated)
Percent Effect (10 mM as filed; unlikely as a test dose): -4.587% and -4.397% and -12.09%

Cc1ccnc(NC(=O)c2cncc(C3CCNCC3)n2)c1
Percent Effect: 28.13%

Cc1ccc(CC(=O)N2CCN(c3nccs3)CC2)s1
Percent Effect: 2.447%

COC(=O)CSCc1nc(-c2ccc(Cl)cc2)no1
Percent Effect (10 mM as filed; unlikely as a test dose): -107.5% and -111.6%

Cc1nc(CN2CCC3(CC2)NC(=O)CC3c2cccnc2)cs1 (configuration not stated)
Percent Effect: -8.123%

Cc1cc(Nc2ccccn2)nc(C2CCCN(CCO)C2)n1.O=CO (configuration not stated)
Percent Effect: 9.991%

CCC1CN(C(=O)c2ccc(O)cn2)CCC(=O)N1Cc1ccccc1 (configuration not stated)
Percent Effect (10 mM as filed; unlikely as a test dose): 75.08% and 82.46%

COc1ccccc1OCCC(=O)N1CCCCC1c1nccs1 (configuration not stated)
Percent Effect: -5.924%

O=c1[nH]c(CCN2CCCC2Cn2cncn2)nc2ccccc12 (configuration not stated)
Percent Effect: 9.596%

Cl.c1ccc(-c2ccc(C3CNCCO3)nc2)cc1 (configuration not stated)
Percent Effect (10 mM as filed; unlikely as a test dose): 93.99% and 69.13% and 81.53%

COc1cccc2ccn(CC(=O)NCC(C)C)c12
Percent Effect (10 mM as filed; unlikely as a test dose): 1.134% and -1.268%

CCOCc1nn(CC2CC2)c2c1CN(Cc1cccs1)CC2.O=C(O)C(F)(F)F.O=C(O)C(F)(F)F
Percent Effect: 6.48%

Cc1csc2c(N3CCC(NCCCC4CCOC4)CC3)ncnc12 (configuration not stated)
Percent Effect: 2.368%

O=C(C1CCOCC1)N1CC[C@@H](O)[C@@H]1Cc1ccccc1
Percent Effect: -0.722%

CCNCc1ccc(OCc2ccc3c(c2)OCCO3)cc1.Cl
Percent Effect (10 mM as filed; unlikely as a test dose): -24.62% and -4.131%

COc1ccc2c(c1)C(=O)NC1(CC2)CCN(Cc2ccncc2)C1 (configuration not stated)
Percent Effect: 11.06%

CC(=O)N1Cc2ccccc2CC1C(=O)Nc1cc(C)ccn1 (configuration not stated)
Percent Effect (10 mM as filed; unlikely as a test dose): 71.78% and 85.23%

Cc1ncccc1NC(=O)[C@@H]1CCO[C@@H]2CCN(c3ccncn3)C[C@H]21
Percent Effect: 1.798%

c1cc(-c2noc(CN3CCc4c(ncn4C4CC4)C3)n2)cs1
Percent Effect (10 mM as filed; unlikely as a test dose): 83.48% and 80.24%

NC(=O)N1CCC2(CC1)CC(=O)N(CC1CCCO1)c1ccccc12 (configuration not stated)
Percent Effect: 6.567%

O=C(NC1CCCCC1)NC1CCCc2c1cnn2CCO (configuration not stated)
Percent Effect (10 mM as filed; unlikely as a test dose): -11.63% and -7.35% and -4.902%

Cc1[nH]/c(=N\C(=O)c2csc(NC3CCCC3)n2)sc1C
Percent Effect (10 mM as filed; unlikely as a test dose): 52.39% and 34.41%

COc1c(C2CCCN2CC(=O)Nc2nc(C)cs2)c(C)nn1C (configuration not stated)
Percent Effect: -5.597%

Cc1nc[nH]c1CN1CCCN(c2nc3ccccc3s2)CC1
Percent Effect (10 mM as filed; unlikely as a test dose): 2.478% and -18.14%

NC(=O)c1cc(C2CCCN(C(=O)CCc3ccncc3)C2)n[nH]1 (configuration not stated)
Percent Effect: -0.3069%

Cc1nc(C)n(C2CCCN(C(=O)c3csc(CC(C)C)n3)C2)n1 (configuration not stated)
Percent Effect: 0.06439%

C1CCCN(CC2CCCN(Cc3noc(C4CC4)n3)C2)CC1 (configuration not stated)
Percent Effect: 3.026%

O=C(CCCc1ccccn1)N1CCCC(n2cccn2)C1 (configuration not stated)
Percent Effect: 0.2979%

CCC(=O)N1CCC(c2ncc(C(=O)Nc3ccccc3)c(C)n2)C1 (configuration not stated)
Percent Effect: 8.085%

COc1cccc(CN2CCCCCC2c2sccc2C)c1O (configuration not stated)
Percent Effect (10 mM as filed; unlikely as a test dose): 49.38% and 41.71%

O=C(O)C(F)(F)F.O=C(c1ccsc1)N1C[C@@H]2CCN(c3cccnc3)C[C@@H]2C1
Percent Effect: 9.933%

CNS(=O)(=O)Cc1cccc(CNC(=O)Nc2cn[nH]c2)c1
Percent Effect: 3.105%

Cc1cc2nc(SCC(=O)N3CCCCC3)n(C)c(=O)c2[nH]1
Percent Effect: 16.8%

COc1ccc(CN(C)[C@@H]2CN(C(=O)c3cnn(C)c3)C[C@H]2O)cc1
Percent Effect: 2.355%

Cn1cnc(-c2nc(C(=O)NC3CC3)c3ccccn23)c1
Percent Effect: 10.82%

CC(=O)N1CCC(c2cc(C(F)(F)F)nc3nccn23)CC1
Percent Effect: 1.841%

CSc1cc2c(cc1NC(=O)NCC(=O)N(C)C)OCCO2
Percent Effect (10 mM as filed; unlikely as a test dose): -16.92% and -17.04% and -26.51%

O=C(O)c1ccc(=O)n(CC(c2ccc(Cl)cc2)N2CCOCC2)c1 (configuration not stated)
Percent Effect: 5.86%
